Most compounds without a hit are left out; they make up all but 11% or so of the library.
HEK cytotox – Cytotoxic Profiling in HEK 293 Cell Line of Diverse Libraries Using Quantitative High-Throughput Screening; HEK 293 viability, ATP luminescence (CellTiter-Glo), 48-72 h; Potency, µM (top dose mostly 115 µM), inactives show top-dose activity change, negative = cytotoxicity, usual class: inhibitors; actives 6.6% (n = 94,000); AID 1345083, 2018; also: nearly all actives have a fitted effect of over 60% in size
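Luminescence from cellular ATP, measured with CellTiter-Glo, indicates HEK 293 viability. Cells plated at 250 cells/well are treated with compound for 48 or 72 hr at 37 degree Celsius before reagent addition.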
NPR1 antag – Natriuretic polypeptide receptor (hNpr1) antagonism - Primary qHTS; Atrial natriuretic peptide receptor 1 (Homo sapiens), P16066; HEK293 hNpr1 GloSensor cGMP, ANP-stimulated luminescence; Potency, µM (highest dose often 46.3 µM), inactives show at the top dose activity change, negative = inhibition, actives largely listed as inhibitors; actives 1.6% (n = 76,000); AID 1347048, 2019; calls by dose curve; also: nearly all actives have a fitted effect of over 60% in size
Target sequence (P16066 whole entry, looked up): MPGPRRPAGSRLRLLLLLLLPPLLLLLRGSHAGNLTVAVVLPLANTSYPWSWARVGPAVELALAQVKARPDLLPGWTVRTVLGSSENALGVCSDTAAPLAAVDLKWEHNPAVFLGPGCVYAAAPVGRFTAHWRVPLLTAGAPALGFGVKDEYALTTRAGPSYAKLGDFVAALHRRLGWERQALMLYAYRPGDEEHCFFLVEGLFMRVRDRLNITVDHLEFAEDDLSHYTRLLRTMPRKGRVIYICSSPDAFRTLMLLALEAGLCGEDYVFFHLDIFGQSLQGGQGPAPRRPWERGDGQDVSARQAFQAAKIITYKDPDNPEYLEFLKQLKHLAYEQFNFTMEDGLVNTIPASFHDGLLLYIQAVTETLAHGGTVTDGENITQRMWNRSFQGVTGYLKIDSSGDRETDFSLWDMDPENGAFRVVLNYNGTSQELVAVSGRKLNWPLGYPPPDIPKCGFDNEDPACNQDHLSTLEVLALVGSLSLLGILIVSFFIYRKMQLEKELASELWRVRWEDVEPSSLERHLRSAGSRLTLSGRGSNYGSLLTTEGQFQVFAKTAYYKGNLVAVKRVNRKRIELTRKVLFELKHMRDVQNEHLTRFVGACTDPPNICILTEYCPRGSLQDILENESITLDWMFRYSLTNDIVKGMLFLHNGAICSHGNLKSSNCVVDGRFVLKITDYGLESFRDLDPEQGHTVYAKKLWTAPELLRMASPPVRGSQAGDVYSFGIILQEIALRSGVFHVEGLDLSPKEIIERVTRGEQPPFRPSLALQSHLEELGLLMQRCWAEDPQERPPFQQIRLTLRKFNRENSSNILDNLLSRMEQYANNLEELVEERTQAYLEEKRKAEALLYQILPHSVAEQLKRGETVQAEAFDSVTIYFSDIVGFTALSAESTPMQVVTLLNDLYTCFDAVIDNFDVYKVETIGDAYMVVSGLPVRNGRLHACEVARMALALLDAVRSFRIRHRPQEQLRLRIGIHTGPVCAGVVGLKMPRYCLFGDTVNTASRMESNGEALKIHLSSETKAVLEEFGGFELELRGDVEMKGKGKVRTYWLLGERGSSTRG
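Compound pre-incubated 30 min at room temperature on GloSensor-loaded HEK293 cells stably carrying hNpr1 and the pGS-40F cGMP biosensor. Stimulation uses hNppA at 0.1 nM final; luminescence is taken at baseline and 20 min post-agonist.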
3T3 cytotox – Cytotoxic Profiling in NIH 3T3 Cell Line of Diverse Libraries Using Quantitative High-Throughput Screening; Potency, µM (highest dose often 96.7 µM), without a hit: at the highest dose activity change, negative = cytotoxicity, actives largely listed as inhibitors; actives 4.3% (n = 94,000); AID 1345082, 2018; NIH 3T3 viability, CellTiter-Glo ATP luminescence, 48-72 h; also: nearly all actives have a fitted effect of over 55% in size
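Mouse fibroblast NIH 3T3 cells, 400 per well, received compound via pintool and were incubated for 48 or 72 hr prior to CellTiter-Glo ATP luminescence measurement.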
FLuc inh – Firefly luciferase inhibition profiling of diverse chemical library using quantitative high-throughput screening. Luciferin 4-monooxygenase (Photinus pyralis), P08659. Potency, µM (series often up to 115 µM), usual class: inhibitors. actives 2.5% (n = 76,000). AID 1347043, 2019. purified P. pyralis luciferase, luminescence, biochemical; also: nearly all actives have a fitted effect of over 65% in size
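Luminescence read by CCD imager after adding enzyme (10nM final) to wells holding compound, titrated in qHTS. Substrates 10uM each D-luciferin and ATP; buffer 50mM Tris acetate pH 7.5, 10mM Mg acetate, Tween-20, BSA.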
Active calls of the source: *; i = inactive; ? = inconclusive; / = no result given; [ ] = another dose, or the depositor's remark. Unless noted, calls follow the shape of the dose curve; as a rule, active = well fitted curve in the direction sought with a large enough effect; inconclusive = small, poorly fitted or top-dose-only effect, or another doubt; inactive = no such curve, though single readings can be large; an effect the other way counts as inactive or inconclusive. % is scaled to controls: 0 for no effect and ±100 for the full control effect; potency is read from the fitted curve at half-maximal effect.

SMILES	HEK cytotox	NPR1 antag	3T3 cytotox	FLuc inh
O=C1CC2(CCN(C(=O)C3CCN(C(=O)NC4CCCC4)CC3)CC2)Oc2ccccc2N1	?	/	-14.7%	/
Cc1cccc(NC(=O)CN2C(=O)NC(c3ccc(Cl)cc3)C3=C2COC3=O)c1C (centres undefined)	?	-15.2%	?	i
Cc1ccc(NC(=O)C2CCN(C(=O)N3CC4CC(C3)[C@H]3CCCC(=O)N3C4)CC2)cc1 (some centres undefined)	8.9%	0.6%	i	i
O=C(Cc1ccccc1)NC1CCCc2c1[nH]c1ccccc21 (centres undefined)	?	-0.7%	22.4µM*	i
NC(=O)COC[C@@H]1CN(CC2CCCCC2)C[C@H]1c1ccncc1	?	-3.9%	?	i
COc1ccc(F)cc1-c1ncc2c(n1)OCCN(c1cccc(C(F)(F)F)c1)C2=O	?	-10.9%[70.6 µM]	35.5µM*	i
CN(c1ccccc1)c1ccc2c(n1)CN(Cc1ccccc1)C(=O)CO2	89.1µM*	?	79.4µM*	50.1µM*
Cc1cc(C(=O)N2CCC3(CC2)c2[nH]c4ccccc4c2CCN3C)n(C)n1	39.8µM*	5.5%	-15.7%	i
COc1ccc(-n2nc3n(c2=O)CCN(Cc2ccsc2)C3)cc1	?	/	31.6µM*	/
O=C(NCC1CC1)c1cc(-c2cccs2)c2cccn2n1	70.8µM*	/	?	/
CNC(=O)CCn1ncc2cc(OC3CCc4cccc(-c5ccc(O)c(F)c5)c43)ccc21 (centres undefined)	?	1.7%	39.8µM*	i
O=C(NCc1ccccc1)c1ccccc1OC1CN(Cc2ccc(F)cc2)C1	?	-16.7%	31.6µM*	i
Cc1ccc(Nc2ccnc(N3CCCC3C(=O)NC3CC3)n2)cc1 (centres undefined)	?	/	-18.6%	/
O=C1CC2(CCN(c3nc(-c4ccccc4)no3)CC2)CN1Cc1ccccc1	?	?	?	i
Cc1ccc(C(=O)NCCn2cccc2-c2nc(-c3ccccc3)no2)cc1	-0.9%	-1.7%	-16.4%	0.891µM*
Cc1cnc(CCNS(=O)(=O)c2cccc(F)c2)n1Cc1ccc(F)cc1	39.8µM*	/	?	/
COc1ccc(F)cc1-c1ccc(CN2CCC(NC(=O)c3ccc(Cl)nc3)C2)cc1 (centres undefined)	31.6µM*	/	31.6µM*	/
COc1cccc(CN2CCC3(CC2)c2[nH]c4ccccc4c2CCN3C)c1	25.1µM*	0.1%	22.4µM*	i
CC(=O)N1CCC(N2CC[C@@H](CO)N(C)c3ncccc3C2)CC1	?	6.2%[70.6 µM]	44.7µM*	i
O=C(c1ccccc1)N1CCn2c(nn(-c3ccc(F)cc3)c2=O)C1	100µM*	2.4%[70.6 µM]	-18.6%[138 µM]	i
CN(Cc1ccccc1)C(=O)CN1C(=O)COc2ccc(C(=O)COc3ccc(F)cc3)cc21	20µM*	-1.4%	?	i
CCCCn1c(=O)c(C(=O)NC2CCCc3ccccc32)nc2cccnc21 (centres undefined)	39.8µM*	/	35.5µM*	/
NCc1cccc(Oc2ncnc3ccccc23)c1	2.2%[172 µM]	/	-3.7%[138 µM]	/
COCCNC(=O)[C@@H]1CCCN1C(=O)c1cccc(-c2ccccc2OC)c1	-6.1%	/	-0.2%	/
O=c1n(-c2ccc(C(F)(F)F)cc2)nc2n1CCN([S+](=O)([O-])c1ccccc1)C2	-10.5%	/	-12.3%	/
SMILES	HEK cytotox	NPR1 antag	3T3 cytotox	FLuc inh
COc1ccc(OC)c(-c2noc(Nc3cccc(F)c3)n2)c1	?	-4.9%	-12.0%	i
CN1CCN(C(=O)c2cc(-c3cccc(F)c3)nc3c2cnn3C)CC1	-8.7%	/	?	/
O=C(c1c(F)cccc1F)N1CCC(n2cc(-c3nc(-c4ccccc4)no3)nn2)CC1	?	1.12µM*	?	i
CN1N=C(C(=O)N2CCOC(Cc3cccc4ccccc34)C2)CCC1=O (centres undefined)	-4.5%	2.6%	?	i
O=C(NCc1ccccc1F)c1ccc2c(c1)CN(Cc1ccc(O)c(F)c1)CCO2	?	-27.1%	-23.0%	i
COc1cc(C)c2c(c1C)C[C@H](C(C)C(=O)NCc1cccs1)CC2 (some centres undefined)	?	-8.6%[70.6 µM]	35.5µM*	i
COCCCn1c(=O)c(C(=O)N2CCN(C(=O)NC3CCCC3)CC2)nc2cccnc21	3.7%	/	-16.3%	/
CCCCc1ncc(CN(C)CC2CCCN(CCc3ccc(F)cc3)C2)[nH]1 (centres undefined)	39.8µM*	2.1%	?	i
COc1ccc(-c2cnc3[nH]cc(CC(=O)N4CCCC4)c3c2)cc1	70.8µM*	?	7.94µM*	22.4µM*
Cc1nc(C2CC(O)C2)cc(N2CCN(CCc3ccccc3)CC2)n1 (centres undefined)	?	-1.2%	-28.8%	i
CC(C)(Oc1nn(Cc2cccc(Cl)c2)c2ccccc12)C(=O)N1CCOCC1	89.1µM*	?	?	i
CC(C)(Oc1nn(CCN2CCOCC2)c2ccccc12)C(=O)NCc1ccccc1	?	-11.1%[70.6 µM]	-11.8%[138 µM]	i
COc1ccc(-c2cnc([C@@H]3COCCN3Cc3ccccc3O)[nH]2)cc1	-23.6%[172 µM]	2.1%[70.6 µM]	?	i
COc1ccc(Nc2cc3c(cn2)CN(Cc2ccncc2)CCN3)cn1	?	0.0%[70.6 µM]	-23.4%[138 µM]	i
Fc1ccc(-c2cnc3n2C[C@H](CNC2CCOCC2)OC3)cc1	-22.7%[172 µM]	-3.2%[70.6 µM]	?	i
CCN1C[C@H]2COc3ccccc3[C@H]2N(C(=O)c2ccc(C)cc2)CCC1=O	?	/	-29.8%	/
CC(=O)NC1(C)CCN(Cc2ccc(-c3cccc(Cl)c3)cc2)C1 (centres undefined)	89.1µM*	-22.4%[70.6 µM]	?	i
COCCCNC(=O)C(NC(=O)c1ccccc1C)C1CCN(C(=O)c2ccc(F)cc2)CC1 (centres undefined)	-0.4%	-3.0%	2.7%	i
CCC1=C(C(=O)OC)C(c2ccccc2OC)N2C(CC(=O)NC(C)(C)C)=CSC2=N1 (centres undefined)	-29.0%	-17.5%	-10.0%	i
COc1ccc(-c2ccc(C(=O)N3CCC(NC(=O)c4ccccc4F)C3)cc2)nn1 (centres undefined)	4.9%	/	-8.1%	/
COc1cccc(-c2cc(C(=O)NCc3c(C)cc(C)[nH]c3=O)c3c(c2)N(C(C)C)CCO3)c1OC	79.4µM*	0.7%	?	i
CN(C(=O)c1cc2ccccc2oc1=O)C1CCCN(CCCc2ccccc2)C1 (centres undefined)	?	0.0%	39.8µM*	i

Assay outcomes deposited in PubChem by National Center for Advancing Translational Sciences (NCATS).
